This note sets out measurements from PubChem BioAssay (Tox21).

SMILES strings stand for the structures. Records with an inconclusive call do not appear. Activity calls are given as the source filed them. Unless noted, the call rests on the fitted dose curve; in most records, active means well fitted curve in the direction sought with a large enough effect in the repeat runs; inconclusive means weak or mixed curves; inactive means no such curve, though single readings can be large; an effect the other way counts as inactive or inconclusive.

A short description of test [1]: qHTS assay to identify small molecule antagonists of the thyroid receptor (TR) signaling pathway - cell viability counter screen (AID 743064). Further: nearly all actives have a fitted effect of over 50% in size. Further: potency means the concentration at half of the fitted maximal effect. The method in brief: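 GH3.TRE-Luc rat pituitary cells dosed after 4 hr plating, co-stimulated with T3 at 1 nM final, incubated 23.5 h at 37 C. Viability measured in the same wells by CellTiter-Fluor fluorescence after 30 min further at 37 C.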
For orientation: qHTS replaces the single test concentration by a dilution series.

Test [2] can be described thus: qHTS assay to identify small molecule antagonists of the thyroid receptor (TR) signaling pathway (AID 743065). Further: potency means the concentration at half of the fitted maximal effect; nearly all actives have a fitted effect of over 55% in size. The method in brief: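 GH3.TRE-Luc rat pituitary cells (two TREs driving luciferase) were dosed with compound, then stimulated with 1 nM T3 (final) for 23.5 h at 37 C. ONE-Glo luminescence was the read-out, with CellTiter-Fluor fluorescence as the cytotoxicity counter-screen.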

The nature of test [3]: qHTS assay to identify small molecule antagonists of the estrogen receptor alpha (ER-alpha) signaling pathway - cell viability counter screen (AID 743074; calls by dose curve; further: nearly all actives have a fitted effect of over 45% in size; further: potency means the concentration at half of the fitted maximal effect).
In test [4] the target is Estrogen receptor (Homo sapiens) (UniProt P03372). The experiment in a line: qHTS assay to identify small molecule agonists of the estrogen receptor alpha (ER-alpha) signaling pathway (AID 743075; calls by dose curve; further: potency means the concentration at half of the fitted maximal effect).
Estrogen receptor (Homo sapiens), sequence (P03372 whole entry, looked up): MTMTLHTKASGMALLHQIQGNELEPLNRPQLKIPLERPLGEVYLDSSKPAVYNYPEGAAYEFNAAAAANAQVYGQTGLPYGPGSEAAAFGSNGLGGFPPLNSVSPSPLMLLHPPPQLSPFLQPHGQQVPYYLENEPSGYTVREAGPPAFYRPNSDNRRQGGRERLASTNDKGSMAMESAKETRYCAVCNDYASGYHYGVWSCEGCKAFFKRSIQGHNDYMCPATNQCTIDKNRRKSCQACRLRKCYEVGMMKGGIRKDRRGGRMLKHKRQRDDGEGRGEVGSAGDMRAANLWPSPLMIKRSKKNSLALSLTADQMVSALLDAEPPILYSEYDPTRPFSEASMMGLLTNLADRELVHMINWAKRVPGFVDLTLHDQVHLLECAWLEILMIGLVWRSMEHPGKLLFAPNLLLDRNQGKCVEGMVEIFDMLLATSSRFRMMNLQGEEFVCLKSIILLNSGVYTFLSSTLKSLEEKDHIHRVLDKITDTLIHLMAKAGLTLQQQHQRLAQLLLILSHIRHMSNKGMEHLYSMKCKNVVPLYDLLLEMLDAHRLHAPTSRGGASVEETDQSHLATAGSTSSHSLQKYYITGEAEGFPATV
A short description of test [5]: qHTS assay to identify small molecule antagonists of the estrogen receptor alpha (ER-alpha) signaling pathway using the BG1 cell line - cell viability counter screen (AID 743081).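 Further: compound given together with 17beta-estradiol as the ER stimulus; nearly all actives have a fitted effect of over 45% in size.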 Further: potency means the concentration at half of the fitted maximal effect.
The target of another test is Aromatase (Homo sapiens) (UniProt P11511). The experiment in a line: qHTS assay to identify aromatase inhibitors (AID 743083). Further: nearly all actives have a fitted effect of over 55% in size. Further: potency means the concentration at half of the fitted maximal effect.
Aromatase (Homo sapiens), sequence (P11511 whole entry, looked up): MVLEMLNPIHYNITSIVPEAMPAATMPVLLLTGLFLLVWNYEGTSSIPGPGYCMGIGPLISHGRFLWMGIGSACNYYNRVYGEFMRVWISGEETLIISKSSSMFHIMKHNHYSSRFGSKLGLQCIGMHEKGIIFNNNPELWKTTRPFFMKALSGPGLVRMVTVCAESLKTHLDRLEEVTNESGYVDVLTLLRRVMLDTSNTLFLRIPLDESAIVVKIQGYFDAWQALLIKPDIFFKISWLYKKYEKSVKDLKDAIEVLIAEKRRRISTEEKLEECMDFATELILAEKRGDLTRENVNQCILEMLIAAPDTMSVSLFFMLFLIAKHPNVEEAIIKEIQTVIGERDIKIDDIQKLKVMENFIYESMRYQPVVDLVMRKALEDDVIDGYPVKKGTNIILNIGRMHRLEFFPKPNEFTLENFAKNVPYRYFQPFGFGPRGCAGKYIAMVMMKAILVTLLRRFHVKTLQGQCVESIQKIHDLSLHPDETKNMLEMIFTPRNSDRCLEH
Test [6] deals with thyroid hormone receptor (rat, GH3 cells). The experiment in a line: qHTS assay to identify small molecule agonists of the thyroid receptor (TR) signaling pathway (AID 743066; calls by dose curve).
Test [7] addresses Estrogen receptor (Homo sapiens) (UniProt P03372). The experiment in a line: qHTS assay to identify small molecule antagonists of the estrogen receptor alpha (ER-alpha) signaling pathway (AID 743069; active means well fitted curve in the direction sought with a large enough effect in the signal ratio in the repeat runs, not every such curve was filed as active; the % refers to the signal ratio). An outline of the steps: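 In this cell-based reporter format, GripTite HEK293 cells harbouring ER-alpha-UAS-bla were grown overnight with 2% charcoal-stripped FBS, dosed with DMSO-dissolved compounds, then challenged with 17beta-estradiol. After 18 hr at 37C, beta-lactamase activity was detected by FRET fluorescence.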

Test [8] has the same target. The experiment in a line: qHTS assay to identify small molecule agonists of the estrogen receptor alpha (ER-alpha) signaling pathway using the BG1 cell line (AID 743079). Further: nearly all actives have a fitted effect of over 20% in size. Further: potency means the concentration at half of the fitted maximal effect. To be noted: BG1Luc4E2 cells, ERE-luciferase agonist, 22 h; activation: at 70.3 µM (top of the series).
Test [9] is described as follows: qHTS assay to identify small molecule antagonists of the estrogen receptor alpha (ER-alpha) signaling pathway using the BG1 cell line (AID 743080; calls by dose curve;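 further: BG1 cells stimulated with 17beta-estradiol alongside compound; nearly all actives have a fitted effect of over 25% in size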). The method in brief: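 Luciferase inhibition measured with ONE-Glo after 30 min at RT in BG1Luc4E2 cells given test compounds and 17beta-estradiol for 21.5 h at 37 C; CellTiter-Fluor viability read in the same wells beforehand.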

In the case of `CC[C@@H](C(=O)O)[C@@H]1O[C@@H]([C@@H](C)[C@H](O)[C@H](C)C(=O)[C@H](CC)[C@H]2O[C@]3(C=C[C@@H](O)[C@]4(CC[C@@](C)([C@H]5CC[C@](O)(CC)[C@H](C)O5)O4)O3)[C@H](C)C[C@@H]2C)[C@@H](C)C[C@@H]1C`, the Potency in test [1] is 0.15 µM (active); in test [2], 0.0944 µM (active); in test [3] it was 0.151 µM (active); in test [5], 6.68 µM (active). For the same molecule, the Potency entry (in [4]; in the test with Aromatase (Homo sapiens)) was “inactive” throughout.

Turning to `CO[C@H]1C[C@H](O[C@H]2[C@H](C)O[C@@H](O[C@@H]3/C(C)=C/C[C@@H]4C[C@@H](C[C@]5(C=C[C@H](C)[C@@H](C6CCCCC6)O5)O4)OC(=O)[C@@H]4C=C(C)[C@@H](O)[C@H]5OC/C(=C\C=C\[C@@H]3C)[C@]54O)C[C@@H]2OC)O[C@@H](C)[C@@H]1O`, the Potency in test [1] was 2.66 µM (active); in test [2], 2.66 µM (active); in test [3], 16.9 µM (active); in test [5] it was 21.1 µM (active). Moreover, the Potency result (in test [4]; with Aromatase (Homo sapiens)) was “inactive” throughout.

Consider `CC(C(=O)O)c1ccc(C2CCCCC2)c2ccccc12` (configuration not stated), for which the Potency result in test [1], in test [6], in test [7], in test [3], in [4] and in test [8] was “inactive” throughout. For the same molecule, the Potency result in test [9] and in test [5] was “inactive” each time.

`COc1ccc2c(c1)OC(C)(C)C(c1ccccc1)C2c1ccc(OCCN2CCCC2)cc1` (configuration not stated): the Potency is 10.6 µM (active) in test [1] and 9.44 µM (active) in test [2]. Also, the Potency result in [8] and in test [5] was “inactive” throughout.

As for `CCCCCCCCCCCCCC[n+]1ccc(C)cc1`, the figures for the Potency (in test [1]; in test [2]; with Aromatase (Homo sapiens)) were 7.5 µM (active), 4.73 µM (active) and 8.41 µM (active), respectively. The Potency entry in test [4] was “inactive”.

For the molecule `CN1CCC(CN2c3ccccc3Sc3ccccc32)C1` (configuration not stated), the values for the Potency in [1] and in test [2] were 10.6 µM (active) and 11.9 µM (active), respectively. In addition, the Potency result (in test [3]; in [4]; in test [8]; in test [9]; in test [5]; with Aromatase (Homo sapiens)) was “inactive” throughout.

With `CCCC1([C@H](O)C/C=C/[C@H]2[C@H](O)CC(=O)[C@@H]2CCCCCCC(=O)OC)CCC1`, the Potency in test [1] is 29.8 µM (active); in test [2], 26.6 µM (active). The Potency entry in test [3], in test [8], in [9] and in [5] was “inactive” in each case.

`COc1cc(-c2ccc(-[n+]3nc(-c4ccccc4)nn3-c3ccc([N+](=O)[O-])cc3)c(OC)c2)ccc1-[n+]1nc(-c2ccccc2)nn1-c1ccc([N+](=O)[O-])cc1`: the Potency is 26.6 µM (active) in test [1], 29.8 µM (active) in test [2], 4.25 µM (active) in test [3] and 26.6 µM (active) with Aromatase (Homo sapiens).

For `CC(=O)Oc1cc(C)c(OC(C)=O)c2ccccc12`, the Potency in test [1] is 26.6 µM (active); in [2], 23.7 µM (active); in the test with Aromatase (Homo sapiens) it was 26.6 µM (active). For the same molecule, the Potency result in test [3], in test [4], in test [9] and in test [5] was “inactive” in each case.

As to `CCc1ccc2c(c1)N(CC(C)CN(C)C)c1ccccc1S2` (configuration not stated), the Potency in [1] and in test [2] was 11.9 µM (active) in each case. Besides, the Potency result in test [3], in test [4], in test [8], in test [9] and in [5] was “inactive” throughout.

For the molecule `COc1ccc(C[C@@H](C)NC[C@H](O)c2ccc(O)c(NC=O)c2)cc1`, the Potency entry in test [1], in test [6], in [7], in [4], in test [8] and in test [9] was “inactive” throughout. Besides, the Potency result in test [5] is “inactive”.

Turning to `Cc1cccc(Nc2ncccc2C(=O)O)c1C`, the Potency entry (in test [1]; in [6]; in test [3]; in [4]; in test [5]; with Aromatase (Homo sapiens)) was “inactive” throughout.

As to `CCOc1cc(-c2nccc3cc(OC)c(OC)cc23)cc(OCC)c1OCC`, the Potency in [1] was 29.8 µM (active). Besides, the Potency entry in test [6], in test [3] and in test [4] was “inactive” throughout.

Turning to `NC[C@@H]1O[C@H](O[C@H]2[C@@H](O)[C@H](O[C@@H]3[C@@H](O)[C@H](N)C[C@H](N)[C@H]3O[C@H]3O[C@H](CO)[C@@H](O)[C@H](O)[C@H]3N)O[C@@H]2CO)[C@H](N)[C@@H](O)[C@@H]1O`, the Potency result in test [1], in [7], in test [3], in [4], in test [9] and in [5] was “inactive” each time. In addition, in the test with Aromatase (Homo sapiens), the Potency entry was “inactive”. Besides, the Potency in test [8] is 26.6 µM (active).

Take `CCCCC/C=C\CCC(=O)N[C@H]1[C@H](Oc2c3cc4cc2Oc2ccc(cc2Cl)[C@@H](O[C@@H]2O[C@H](CO)[C@@H](O)[C@H](O)[C@H]2NC(C)=O)[C@@H]2NC(=O)[C@H](NC(=O)[C@@H]4NC(=O)[C@H]4NC(=O)[C@@H](Cc5ccc(c(Cl)c5)O3)NC(=O)[C@H](N)c3ccc(O)c(c3)Oc3cc(O)cc4c3)c3ccc(O)c(c3)-c3c(O[C@H]4O[C@H](CO)[C@@H](O)[C@H](O)[C@@H]4O)cc(O)cc3[C@@H](C(=O)O)NC2=O)O[C@H](CO)[C@@H](O)[C@@H]1O`: the Potency result in test [1], in test [6], in [3], in test [4], in test [8] and in test [9] was “inactive” throughout. Also, the Potency entry with Aromatase (Homo sapiens) was “inactive”.

As to `CC(=O)Nc1c(I)c(C(=O)N[C@H]2C(O)O[C@H](CO)[C@@H](O)[C@@H]2O)c(I)c(N(C)C(C)=O)c1I` (some centres not stated), the Potency result in test [1], in test [7], in [3], in test [4], in [8] and in test [9] was “inactive” throughout. The Potency entry (in [5]; in the test with Aromatase (Homo sapiens)) was “inactive” in each case.

With `CC(=O)O[C@H]1CC[C@@]2(C)C(=CC[C@@H]3[C@@H]2CC[C@]2(C)C(c4cccnc4)=CC[C@@H]32)C1`, the Potency is 29.8 µM (active) in test [1], 13.4 µM [activator] (active) in [4] and 29.8 µM (active) in test [8]. Moreover, the Potency result (in test [6]; in test [7]; in test [3]; in [9]; in test [5]; in the test with Aromatase (Homo sapiens)) was “inactive” each time.

In the case of `FCOC(C(F)(F)F)C(F)(F)F`, the Potency entry in [1], in test [7], in test [3], in [4], in test [8] and in [9] was “inactive” each time. In addition, the Potency entry (in test [5]; with Aromatase (Homo sapiens)) was “inactive” throughout.
